Rows were chosen to be rich in hits. Some 4.8% of all compounds tested hit in one or more screens of this group.
hcDAF12 agonist = activates DAF-12 receptor from parasite H. contortus | activation, % at 6.8 µM | HEK293 hcDAF-12 lit1-tk-luc reporter, luminescence; 0% DMSO, 100% Δ7-dafachronic acid | 370,000 tested, 1.4% active;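 active = activation above the mean of all tested compounds plus 3 SD, cut at about 5.5% in these data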;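 also: 100% = response to 3 µM Δ7-dafachronic acid high control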
hgDAF12 agonist = hgDAF-12 agonism, primary luciferase screen. AID 687014. activation, % at 6.8 µM. HEK293 GAL4-hgDAF12 UAS-luciferase reporter, agonist luminescence; normalized to butyrate control. 370,000 tested, 1.8% active;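 active = activation above a cutoff set at the mean of all screened compounds plus 3 SD, cut at about 10% in these data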;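 also: 0% = DMSO wells and 100% = sodium butyrate wells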
ssDAF12 agonist = activates DAF-12 receptor from parasite S. stercoralis | HEK293 ssDAF-12/GRIP1 lit1-tk-luc reporter, luminescence; % of 3 µM dafachronic acid response | activation, % at 6.8 µM | 370,000 tested, 1% active;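 active = activation above the mean over all tested compounds plus 3 SD, cut at about 0.9% in these data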;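 also: 0% = DMSO-only wells and 100% = 3 µM delta7-dafachronic acid wells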
DAX1 inh-1 = inhibitors of human orphan nuclear receptor DAX1 (NR0B1) | P51843 | HEK293 Gal4-DAX1 luciferase reporter, luminescence | inhibition, % at 6.75 µM | 340,000 tested, 0.99% active;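 active = inhibition above the mean over all tested compounds plus 3 SD, cut at about 4.2% in these data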;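 also: 0% = DAX1-transfected cells with DMSO and 100% = empty-vector control cells with DMSO; inhibition shows as a rise in luminescence from relieved DAX1 repression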
Target sequence (P51843 207-470 limits assumed): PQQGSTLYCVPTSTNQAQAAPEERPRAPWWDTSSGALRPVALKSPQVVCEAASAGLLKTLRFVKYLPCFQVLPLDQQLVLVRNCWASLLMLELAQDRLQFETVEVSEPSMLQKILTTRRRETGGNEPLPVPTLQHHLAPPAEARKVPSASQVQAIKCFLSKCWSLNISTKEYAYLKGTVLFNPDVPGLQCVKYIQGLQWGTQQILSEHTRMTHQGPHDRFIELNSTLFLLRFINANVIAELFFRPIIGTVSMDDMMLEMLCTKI
SMARCA2 activ = SMARCA2 function activation, primary screen; MG213 cells, MMTV-luciferase reporter, dexamethasone, overnight; activation, % at 9.1 µM; 370,000 tested, 1% active; in the data active = activation above about 7.8%;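 also: 0% = vehicle wells and 100% = reference activator wells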
DAX1 inh-2 = DAX1 (NR0B1) inhibition, primary screen | HEK293T StAR-luciferase reporter, SF-1/DAX-1 repression relief | inhibition, % at 6.8 µM | 370,000 tested, 1.1% active | AID 652010;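 active = inhibition above the mean over all tested compounds plus 3 SD, cut at about 3.6% in these data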;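 also: 0% = DAX-1 cells with DMSO and 100% = cells lacking DAX-1 with DMSO; higher inhibition means more luminescence from relief of DAX-1 repression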
SMARCA2 act conf = confirmation of SMARCA2 (BRM) function activators; shares compounds with SMARCA2 activ; MG213 cells, MMTV-luciferase with dexamethasone, luminescence, overnight; MG213 cells expressing E1A, Rb sequestered; DMSO wells 0%, reference activator 100%; 3,500 tested, 30% active; activation, % at 9.1 µM;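 active = activation above its plate's cutoff, the mean activation of tested wells plus 3 SD, cut at about 7.9% in these data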
GAL4-VP16 Luc = counter-screen for SMARCA2 activators: GAL4-VP16 luciferase reporter activation; activation, % at 9.1 µM; HEK293 GAL4-VP16 pG5luc reporter, luciferase luminescence; scaled: DMSO wells 0%, SAHA wells 100%; shares compounds with SMARCA2 activ; 3,500 tested, 41% active;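 active = activation above the solvent-only control well mean plus 3 SD, averaged across control plates, cut at about 5.2% in these data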
Active calls of the source: *; / = no result shown; ! = repeats disagree.

SMILES	hcDAF12 agonist	hgDAF12 agonist	ssDAF12 agonist	DAX1 inh-1	SMARCA2 activ	DAX1 inh-2	SMARCA2 act conf	GAL4-VP16 Luc
CC(C)N1CCCCC(NC(=O)c2ccc(Cl)cc2Cl)C1=O (stereo unspecified)	0	-3	1	/	-2	-1	/	/
Cc1cc(C)cc(OC(=O)CS(=O)c2ccc(C(F)(F)F)cc2[N+](=O)[O-])c1 (stereo unspecified)	1	1	-1	0	14*	0	13*	4
COc1ccc(NC(=O)c2cccnc2)cc1	0	1	-1	4	0	-1	/	/
O=C(CNC(=O)c1ccccc1C(=O)O)c1ccccc1	2	10	0	0	8.0*	2	4	3
COc1ccc2c(c1)c1ccccc1n2C	-2	0	-1	-1	8.9*	0	-2	2
COc1ccc(-n2nnnc2S(=O)(=O)Cc2ccc(C(=O)O)cc2)cc1	0	0	0	0	13*	0	15*	0
COc1ccc(-c2csc(NC(C)=O)n2)cc1OC	1	3	-1	0	0	1	/	/
O=C1C(Sc2ccccc2)=C[C@@]2(O)CC[C@@H](O)[C@]1(Sc1ccccc1)[C@H]2O	-1	-1	-1	/	12*	-1	10*	2
COC(=O)/C=C1\OCc2cc(C)ccc21	0	7	0	/	13*	1	7	3
C=CCN(CC=C)C[C@@H]1CSCCS(=O)(=O)N1	0	0	0	/	-5	1	/	/
Cc1cc(NC(=O)CC2CCCC2)ccc1Br	2	9	0	1	11*	2	7	8.6*
COc1cc2nc(C3CCC3)nc(N3CCN(c4ccccc4OC)CC3)c2cc1OC	-3	-2	-2	-1	9.4*	-1	-2	0
COC(=O)C1CN(Cc2cn(Cc3ccc(OC)cc3)nn2)CCS(=O)(=O)N1Cc1ccc(Cl)cc1 (stereo unspecified)	-4	-1	-2	/	-2	-3	/	/
C=CCN1C(=O)[C@H](CC(=O)N2CCN(C(=O)c3ccco3)CC2)[C@@]2(C(=O)OCC)CCCC=C12	-1	-1	-1	/	0	0	/	/
C=CCNC(=O)c1c(Cl)cnn1-c1ccc(C)cc1	4	12*	0	/	12*	1	6	5.4*
CCN1CCCC1CNC(=O)c1ccc2c(c1)NC(=O)/C(=C\c1ccc(OC)c(OC)c1)S2 (stereo unspecified)	0	3	-1	2	8.6*	1	12*	0
CCCCn1c(CN(Cc2ccccc2)Cc2ccccc2)nc2c1c(=O)n(C)c(=O)n2C	0	2	-1	1	9.8*	0	0	0
O=C(Oc1c(CN2CCOCC2)cc(Cl)c2cccnc12)c1ccccc1Br	-1	-2	-2	-1	8.7*	-1	24*	-2
O=C(COC(=O)Cn1nnc2ccccc21)NC1CCCC1	-1	1	0	0	9.9*	1	1	1
COc1ccccc1CNC(=O)c1ccccc1NC(=O)C1=C(C)OCCS1	-3	-3	-1	-1	8.1*	-1	2	1
Cc1cn([C@H]2C[C@H](O)[C@@H](CNCc3cc(Cl)ccc3OCc3ccc(Cl)cc3)O2)c(=O)[nH]c1=O	0	-1	-1	0	-2	0	/	/
CCCc1cnc(N2CCN(C(=O)c3ccc(F)cc3)CC2)nc1	-4	-4	-2	-1	0	-1	/	/
Cc1cccc(-c2nsc(SCC(=O)Nc3ccc4c(c3)OCO4)n2)c1	0	1	-1	0	9.7*	2	2	1
CC(C)CCN1CC(C(=O)NCCC2=CCCCC2)CC1=O (stereo unspecified)	1	-1	-1	0	8.1*	2	2	2
O=c1[nH]c(-c2ccccn2)nc2ccccc12	3	5	-1	1	4	1	/	/
SMILES	hcDAF12 agonist	hgDAF12 agonist	ssDAF12 agonist	DAX1 inh-1	SMARCA2 activ	DAX1 inh-2	SMARCA2 act conf	GAL4-VP16 Luc
O=C(Nc1ccccc1)c1nc[nH]c1C(=O)NCCNC(=O)c1[nH]cnc1C(=O)Nc1ccccc1	1	-1	-1	-1	-1	-2	/	/
CN(C)CCCN1C(=O)c2cccc3c(Br)ccc(c23)C1=O	1	1	-1	0	9.2*	0	35*	0
CCC(C)Nc1nc(C)nc2c1nnn2Cc1ccccc1 (stereo unspecified)	-2	-2	-1	/	8.0*	1	6	1
O=C(CCSc1ccc(Cl)cc1)N1CCN(c2ncccn2)CC1	2	3	0	2	9.3*	1	4	5
Cn1c(=NC(=O)CS(=O)(=O)c2ccccc2)sc2ccccc21	3	1	1	1	2	1	/	/
COc1cc(C=NN=c2sc3ccccc3n2C)ccc1OCCO	-1	12*	0	/	11*	2	10*	12*
O=c1c2ccccc2[nH]n1[C@@H](Cc1ccccc1)Cn1cc(-c2ccc(-c3ccccc3)cc2)nn1	-3	3	-2	/	0	0	/	/
O=C(NCCc1ccccc1)OCc1cn(Cc2cc(F)ccc2F)nn1	-3	5	-1	/	-2	0	/	/
CCCCCN(C(=O)Cc1c(C)n(CCCCC)c2ccccc12)c1ccc(Oc2cccnc2)c(C)c1	4	5	1	/	3	1	/	/
COc1ccc(C2=Nn3c(nnc3-c3ccco3)SC2)cc1OC	-3	-5	-2	2	8.2*	0	13*	9.2*
O=C1CCC[C@H]2C[C@H](NCc3ccccc3F)CC[C@]23CCCN13	0	0	-1	/	/	/	/	/
O=C(COC(=O)Cc1ccccc1[N+](=O)[O-])NCc1ccc(F)cc1	0	-1	-1	0	0	0	/	/
Cn1c(-c2nnn(-c3ccc(F)cc3)n2)cc2ccccc21	12*	9	1	/	8.8*	2	6	8.4*
COCCCN1C(=O)[C@H](CC(=O)NCCCCc2ccccc2)[C@]2(C(=O)OC)CCCCC=C12	-2	0	-1	/	0	0	/	/
C[C@@H]1[C@H](O)[C@@H](C)/C=C/C=C/C=C/C=C/C=C/C=C/C=C/[C@H](OC2O[C@H](C)[C@@H](O)[C@H](N)[C@@H]2O)C[C@@H]2O[C@](O)(C[C@@H](O)C[C@@H](O)[C@H](O)CC[C@@H](O)C[C@@H](O)CC(=O)O[C@H]1C)C[C@H](O)[C@H]2C(=O)O (stereo partly specified)	-1	7	-1	/	-2	1	/	/
NC(=O)c1ccccc1-c1noc(-c2ccccc2F)n1	0	9	-1	/	/	/	/	/
Cc1ccc(C(=O)Nc2ccc(F)cc2)cc1NC1=NC2CS(=O)(=O)CC2S1 (stereo unspecified)	1	-1	-1	0	9.8*	2	-5	1
O=C(Nc1cc2c(cc1Br)OCCO2)c1cccs1	4	6	0	2	10*	1	3	9.0*

Assay outcomes: PubChem BioAssay, The Scripps Research Institute Molecular Screening Center
